# Legend:
# Test in all cases: DAPPL (digital affinity profiling via proximity ligation, sequencing); 10 mM Tris-HCl pH 7.5, 50 mM NaCl, 1 mM DTT, 4% glycerol, room temperature, 30 min; GST-TFs on glutathione beads, 16-mer random dsDNA library, 0.1% formaldehyde crosslink after washing; high values mean tight binding
# Conditions in all cases: protein: recombinant; tags: N-terminal GST; dsDNA, one strand shown
# [1] = biological target: ETV5 (Homo sapiens, UniProt P41161 1-510)
# Method in brief: (§1)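 Human transcription factors carrying a GST fusion were produced in yeast, bound to glutathione beads, tagged with DNA barcodes and pooled together with a tag-only sample. Each pool was held with 200 nmole of a random double-stranded 16-mer DNA library in Tris/NaCl/DTT/glycerol buffer for 30 min at room temperature, then washed, crosslinked in 0.1% formaldehyde, proximity-ligated with BsaI/T4 ligase (1 h, 37 °C), PCR-amplified and sequenced on an Illumina NextSeq500. Binding signal is the read frequency of each hexamer for a given factor divided by its frequency in the tag-only sample.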
# [2] = biological target: T1, SPIC (Homo sapiens, UniProt Q8N5J4 1-248)
# T1 sequence: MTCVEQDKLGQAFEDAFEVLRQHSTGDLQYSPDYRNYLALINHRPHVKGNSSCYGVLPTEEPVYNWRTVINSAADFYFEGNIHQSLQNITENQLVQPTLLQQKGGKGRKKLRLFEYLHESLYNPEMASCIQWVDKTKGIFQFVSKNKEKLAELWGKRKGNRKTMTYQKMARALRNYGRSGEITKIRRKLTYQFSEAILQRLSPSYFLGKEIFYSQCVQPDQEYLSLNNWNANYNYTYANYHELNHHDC
# Method in brief: as §1
# [3] = biological target: ELF4 (Homo sapiens, UniProt Q99607 1-663)
# ELF4, sequence (Q99607 whole entry): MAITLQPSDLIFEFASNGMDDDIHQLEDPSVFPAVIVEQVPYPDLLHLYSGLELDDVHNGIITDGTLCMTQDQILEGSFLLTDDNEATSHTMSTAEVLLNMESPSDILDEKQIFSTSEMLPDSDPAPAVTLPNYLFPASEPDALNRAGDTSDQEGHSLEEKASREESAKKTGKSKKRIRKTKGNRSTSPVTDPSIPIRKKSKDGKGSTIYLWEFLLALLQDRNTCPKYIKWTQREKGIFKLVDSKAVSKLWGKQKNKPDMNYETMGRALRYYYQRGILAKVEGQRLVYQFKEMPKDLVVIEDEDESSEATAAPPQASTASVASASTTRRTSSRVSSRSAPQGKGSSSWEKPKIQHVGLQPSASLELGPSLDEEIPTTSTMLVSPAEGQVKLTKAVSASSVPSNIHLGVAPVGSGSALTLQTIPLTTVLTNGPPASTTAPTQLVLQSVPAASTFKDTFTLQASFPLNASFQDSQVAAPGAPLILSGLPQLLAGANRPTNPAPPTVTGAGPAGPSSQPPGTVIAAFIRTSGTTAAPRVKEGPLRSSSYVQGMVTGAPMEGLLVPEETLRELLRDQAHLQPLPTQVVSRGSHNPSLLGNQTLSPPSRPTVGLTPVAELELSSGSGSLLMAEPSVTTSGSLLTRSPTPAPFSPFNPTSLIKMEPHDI
# Method in brief: as §1
# [4] = biological target: ETV1 (Homo sapiens, UniProt P50549 1-477)
# ETV1, sequence (P50549 whole entry): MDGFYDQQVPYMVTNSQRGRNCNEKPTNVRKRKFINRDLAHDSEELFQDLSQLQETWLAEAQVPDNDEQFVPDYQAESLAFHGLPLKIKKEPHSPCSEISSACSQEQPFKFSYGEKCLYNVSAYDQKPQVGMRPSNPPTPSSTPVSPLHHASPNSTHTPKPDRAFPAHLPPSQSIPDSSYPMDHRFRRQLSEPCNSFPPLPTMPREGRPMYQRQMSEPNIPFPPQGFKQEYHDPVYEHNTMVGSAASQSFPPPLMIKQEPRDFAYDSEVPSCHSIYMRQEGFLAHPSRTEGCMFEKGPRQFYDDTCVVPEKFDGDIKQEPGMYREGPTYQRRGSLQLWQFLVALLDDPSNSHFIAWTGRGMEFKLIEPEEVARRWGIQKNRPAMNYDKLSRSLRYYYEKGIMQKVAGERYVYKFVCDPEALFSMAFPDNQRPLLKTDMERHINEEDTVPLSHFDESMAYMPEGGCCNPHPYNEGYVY
# Method in brief: as §1
# [5] = biological target: T2, ERF (Homo sapiens, UniProt P50548 1-548)
# T2 sequence: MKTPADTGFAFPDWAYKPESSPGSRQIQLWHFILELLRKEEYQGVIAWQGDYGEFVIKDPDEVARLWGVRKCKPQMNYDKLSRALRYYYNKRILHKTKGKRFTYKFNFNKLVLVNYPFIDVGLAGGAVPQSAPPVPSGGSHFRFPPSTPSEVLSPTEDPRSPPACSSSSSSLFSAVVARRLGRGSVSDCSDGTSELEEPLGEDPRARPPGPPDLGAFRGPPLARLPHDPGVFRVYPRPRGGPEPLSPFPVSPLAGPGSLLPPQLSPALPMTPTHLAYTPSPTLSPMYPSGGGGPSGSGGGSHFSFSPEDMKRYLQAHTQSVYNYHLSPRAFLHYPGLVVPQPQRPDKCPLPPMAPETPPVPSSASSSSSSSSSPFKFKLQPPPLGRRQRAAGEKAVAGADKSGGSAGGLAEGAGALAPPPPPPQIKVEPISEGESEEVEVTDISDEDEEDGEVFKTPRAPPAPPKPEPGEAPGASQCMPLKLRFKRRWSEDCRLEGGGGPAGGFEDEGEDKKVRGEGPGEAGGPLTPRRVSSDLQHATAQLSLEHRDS
# Method in brief: as §1
# [6] = biological target: T3, ETV3L (Homo sapiens, UniProt Q6ZN32 1-361)
# T3 sequence: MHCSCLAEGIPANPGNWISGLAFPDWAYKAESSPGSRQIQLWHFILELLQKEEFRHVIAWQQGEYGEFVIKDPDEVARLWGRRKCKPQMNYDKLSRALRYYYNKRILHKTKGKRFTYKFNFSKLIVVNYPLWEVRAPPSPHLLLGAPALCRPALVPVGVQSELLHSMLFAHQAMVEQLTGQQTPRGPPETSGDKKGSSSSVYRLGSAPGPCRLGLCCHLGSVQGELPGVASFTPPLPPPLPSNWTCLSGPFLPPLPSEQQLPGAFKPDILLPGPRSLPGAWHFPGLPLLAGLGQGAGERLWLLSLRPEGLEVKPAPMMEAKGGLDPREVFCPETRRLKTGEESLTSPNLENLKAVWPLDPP
# Method in brief: as §1
# [7] = biological target: T4, ETS2 (Homo sapiens, UniProt P15036 1-469)
# T4 sequence: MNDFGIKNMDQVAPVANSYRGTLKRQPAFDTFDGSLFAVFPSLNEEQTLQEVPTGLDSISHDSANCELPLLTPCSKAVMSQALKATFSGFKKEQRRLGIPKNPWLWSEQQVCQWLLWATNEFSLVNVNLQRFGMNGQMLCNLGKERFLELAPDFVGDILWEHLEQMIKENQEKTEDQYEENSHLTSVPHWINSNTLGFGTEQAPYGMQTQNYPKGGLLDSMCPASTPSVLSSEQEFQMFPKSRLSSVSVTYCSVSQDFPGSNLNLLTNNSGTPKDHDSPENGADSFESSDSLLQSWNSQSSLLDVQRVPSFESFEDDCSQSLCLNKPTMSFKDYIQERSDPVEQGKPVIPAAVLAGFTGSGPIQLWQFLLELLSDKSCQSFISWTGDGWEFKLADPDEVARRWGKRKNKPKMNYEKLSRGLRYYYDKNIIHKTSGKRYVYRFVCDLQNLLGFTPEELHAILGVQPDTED
# Method in brief: as §1
# [8] = biological target: T5, SPDEF (Homo sapiens, UniProt O95238 1-335)
# T5 sequence: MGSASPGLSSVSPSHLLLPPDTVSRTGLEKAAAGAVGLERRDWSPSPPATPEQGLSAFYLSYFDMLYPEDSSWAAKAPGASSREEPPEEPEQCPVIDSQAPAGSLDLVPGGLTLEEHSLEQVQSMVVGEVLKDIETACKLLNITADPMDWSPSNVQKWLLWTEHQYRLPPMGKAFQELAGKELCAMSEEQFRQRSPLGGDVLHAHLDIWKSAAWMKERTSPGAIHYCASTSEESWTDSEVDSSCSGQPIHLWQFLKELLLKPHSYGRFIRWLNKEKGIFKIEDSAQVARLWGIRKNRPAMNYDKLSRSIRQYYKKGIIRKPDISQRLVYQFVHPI
# Method in brief: as §1
# [9] = biological target: T6, ETV3 (Homo sapiens, UniProt P41162-2 1-143)
# T6 sequence: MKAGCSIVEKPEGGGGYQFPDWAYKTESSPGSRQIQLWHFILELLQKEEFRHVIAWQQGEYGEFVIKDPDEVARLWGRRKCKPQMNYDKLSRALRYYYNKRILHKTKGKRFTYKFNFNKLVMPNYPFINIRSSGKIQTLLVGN
# Method in brief: as §1
# [10] = biological target: ETV6 (Homo sapiens, UniProt P41212 1-452)
# ETV6, sequence (P41212 whole entry): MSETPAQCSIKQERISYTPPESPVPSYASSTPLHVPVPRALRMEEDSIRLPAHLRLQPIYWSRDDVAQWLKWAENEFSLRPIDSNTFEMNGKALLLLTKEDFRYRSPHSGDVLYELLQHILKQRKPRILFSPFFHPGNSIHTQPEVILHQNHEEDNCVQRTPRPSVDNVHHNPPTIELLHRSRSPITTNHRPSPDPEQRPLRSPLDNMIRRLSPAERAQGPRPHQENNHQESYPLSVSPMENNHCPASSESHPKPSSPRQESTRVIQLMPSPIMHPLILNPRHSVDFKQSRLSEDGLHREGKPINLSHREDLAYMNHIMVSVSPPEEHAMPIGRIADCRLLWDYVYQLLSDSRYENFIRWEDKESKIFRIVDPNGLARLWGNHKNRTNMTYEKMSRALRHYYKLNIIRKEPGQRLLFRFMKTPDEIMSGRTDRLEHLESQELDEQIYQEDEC
# Method in brief: as §1
# ETV5, sequence (P41161 whole entry, the tested form may be a part): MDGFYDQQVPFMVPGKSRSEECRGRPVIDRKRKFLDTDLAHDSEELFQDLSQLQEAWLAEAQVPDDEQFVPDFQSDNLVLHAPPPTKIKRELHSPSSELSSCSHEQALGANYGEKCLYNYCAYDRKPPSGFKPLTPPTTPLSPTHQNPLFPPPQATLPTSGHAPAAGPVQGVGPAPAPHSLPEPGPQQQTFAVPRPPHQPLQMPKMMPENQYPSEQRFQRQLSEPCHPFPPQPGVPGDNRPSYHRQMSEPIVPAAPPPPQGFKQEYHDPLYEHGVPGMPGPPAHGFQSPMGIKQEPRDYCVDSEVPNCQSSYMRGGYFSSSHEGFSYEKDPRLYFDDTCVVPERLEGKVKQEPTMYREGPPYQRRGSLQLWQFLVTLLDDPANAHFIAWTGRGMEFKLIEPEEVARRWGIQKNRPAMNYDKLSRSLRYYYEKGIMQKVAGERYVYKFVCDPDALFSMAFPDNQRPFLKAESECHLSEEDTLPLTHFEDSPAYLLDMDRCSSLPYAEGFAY
sequence,measurement,setting,value
CCACCT,binding signal,[1],"1.07 fold enrichment (6-mer frequency, TF over GST control)"
same,binding signal,[2],"1.19 fold enrichment (6-mer frequency, TF over GST control)"
same,binding signal,[3],"1.15 fold enrichment (6-mer frequency, TF over GST control)"
same,binding signal,[4],"1.07 fold enrichment (6-mer frequency, TF over GST control)"
same,binding signal,[5],"1.13 fold enrichment (6-mer frequency, TF over GST control)"
same,binding signal,[6],"1.08 fold enrichment (6-mer frequency, TF over GST control)"
same,binding signal,[7],"1.1 fold enrichment (6-mer frequency, TF over GST control)"
same,binding signal,[8],"1.19 fold enrichment (6-mer frequency, TF over GST control)"
same,binding signal,[9],"1.08 fold enrichment (6-mer frequency, TF over GST control)"
same,binding signal,[10],"1.06 fold enrichment (6-mer frequency, TF over GST control)"

# Source: paper PMC7862700, “An all-to-all approach to the identification of sequence-specific readers for epigenetic DNA modifications on cytosine”
